# Values without a mark were called inactive. The source made the active and inactive calls. Rule as the data show it, unless noted: active = inhibition above about 36%; inactive = the rest.
# How the values were obtained:
# [1] = target: Nuclear receptor coactivator 3 (Homo sapiens) (UniProt Q9Y6Q9); experiment: NCOA3 GAL4-fusion reporter inhibition – cell-based, luminescence, quadruplicate, confirmation (AID 588792;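 active = mean inhibition over 43.08%, the solvent-only control mean plus 3 SD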;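 also: 0% = DMSO treated cells and 100% = gossypol at 36 µM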); conditions: HEK293 GAL4-SRC3 luciferase reporter, at 3.6 µM, active compounds read high
# [2] = test system: transactivating tegument protein VP16 (Human herpesvirus 1), Gal4-VP16 luciferase reporter; experiment: repression of VP16-driven luciferase reporter – cell-based, luminescence, high throughput, counter-screen for SRC3 inhibitor project (AID 588794; in the data active = inhibition above about 30%); conditions: mammalian cells, at 3.6 µM, active compounds read high
# [3] = target: Nuclear receptor coactivator 1 (Homo sapiens) (UniProt Q15788); experiment: NCOA1 GAL4-fusion reporter inhibition – cell-based, luminescence, quadruplicate, confirmation (AID 588820;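 active = mean inhibition above 46.68%, the untreated control wells mean plus 3 SD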;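 also: 0% = DMSO wells and 100% = gossypol 36 µM treated wells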); conditions: HEK293 GAL4-SRC1 luciferase reporter, at 3.6 µM, active compounds read high
# [4] = repression of VP16-driven luciferase reporter – cell-based, luminescence, high throughput, counter-screen for SRC1 inhibitor project (AID 588824; in the data active = inhibition above about 25%); conditions: cell-based VP16 transactivation luciferase luminescence; at 3.6 µM; active compounds read high
# [5] = StAR promoter reporter inhibitors, counter-screen for LRH-1 inverse agonist project, cell-based, luminescence, high throughput (AID 651611; in the data active = inhibition above about 28%); conditions: StAR promoter luciferase reporter counterscreen, at 3.6 µM, active compounds read high
# [6] = target: Nuclear receptor subfamily 5 group A member 2 (Homo sapiens) (UniProt O00482); experiment: NR5A2 activity suppression in reporter cells – cell-based, luminescence, confirmation (AID 651613; in the data active = inhibition above about 42%;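 also: HEK293T cells co-transfected with LRH-1 and StAR promoter luciferase reporter; 0% = vehicle wells and 100% = parental cells lacking receptor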); conditions: cell-based LRH-1 luciferase reporter, inverse agonism; at 3.6 µM; active compounds read high
# [7] = target: Steroidogenic factor 1 (Homo sapiens) (UniProt Q13285); experiment: inverse agonism at SF1 nuclear receptor – cell-based, luminescence, high throughput, counter-screen for LRH-1 inverse agonist project (AID 651614; in the data active = inhibition above about 44%;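 also: cells cotransfected with StAR promoter reporter and SF1 expression vector; 0% = vehicle on cells with receptor and 100% = vehicle on cells lacking receptor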); conditions: cell-based SF1 luciferase reporter, at 3.6 µM, active compounds read high
# [8] = compounds suppressing VP16-driven luciferase signal – cell-based, luminescence, high throughput, counter-screen for LRH-1 inverse agonist project (AID 651615; in the data active = inhibition above about 33%); conditions: Gal4-VP16 luciferase reporter cells, at 3.6 µM, active compounds read high
# [9] = test system: transactivating tegument protein VP16 (Human herpesvirus 1); experiment: compounds suppressing VP16-driven luciferase signal – cell-based, luminescence, single concentration, counter-screen for SRC2 inhibitor project (AID 652007); conditions: cell-based VP16 transactivation luciferase reporter, at 8.9 µM, active compounds read high
# [10] = target: Nuclear receptor coactivator 2 (Homo sapiens) (UniProt Q15596); experiment: inhibition of GAL4-SRC2 driven luciferase expression – cell-based, luminescence, HEK293, triplicate, confirmation (AID 652008;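 active = mean inhibition above 46.5%, the solvent-only control mean plus 3 SD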;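 also: 0% = DMSO-treated cells and 100% = Gossypol at 36 µM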); conditions: HEK293 GAL4-SRC2 luciferase reporter, at 8.9 µM, active compounds read high
# Sequence of Nuclear receptor coactivator 2 (Homo sapiens) (Q15596 whole entry, looked up, the tested form may be a part): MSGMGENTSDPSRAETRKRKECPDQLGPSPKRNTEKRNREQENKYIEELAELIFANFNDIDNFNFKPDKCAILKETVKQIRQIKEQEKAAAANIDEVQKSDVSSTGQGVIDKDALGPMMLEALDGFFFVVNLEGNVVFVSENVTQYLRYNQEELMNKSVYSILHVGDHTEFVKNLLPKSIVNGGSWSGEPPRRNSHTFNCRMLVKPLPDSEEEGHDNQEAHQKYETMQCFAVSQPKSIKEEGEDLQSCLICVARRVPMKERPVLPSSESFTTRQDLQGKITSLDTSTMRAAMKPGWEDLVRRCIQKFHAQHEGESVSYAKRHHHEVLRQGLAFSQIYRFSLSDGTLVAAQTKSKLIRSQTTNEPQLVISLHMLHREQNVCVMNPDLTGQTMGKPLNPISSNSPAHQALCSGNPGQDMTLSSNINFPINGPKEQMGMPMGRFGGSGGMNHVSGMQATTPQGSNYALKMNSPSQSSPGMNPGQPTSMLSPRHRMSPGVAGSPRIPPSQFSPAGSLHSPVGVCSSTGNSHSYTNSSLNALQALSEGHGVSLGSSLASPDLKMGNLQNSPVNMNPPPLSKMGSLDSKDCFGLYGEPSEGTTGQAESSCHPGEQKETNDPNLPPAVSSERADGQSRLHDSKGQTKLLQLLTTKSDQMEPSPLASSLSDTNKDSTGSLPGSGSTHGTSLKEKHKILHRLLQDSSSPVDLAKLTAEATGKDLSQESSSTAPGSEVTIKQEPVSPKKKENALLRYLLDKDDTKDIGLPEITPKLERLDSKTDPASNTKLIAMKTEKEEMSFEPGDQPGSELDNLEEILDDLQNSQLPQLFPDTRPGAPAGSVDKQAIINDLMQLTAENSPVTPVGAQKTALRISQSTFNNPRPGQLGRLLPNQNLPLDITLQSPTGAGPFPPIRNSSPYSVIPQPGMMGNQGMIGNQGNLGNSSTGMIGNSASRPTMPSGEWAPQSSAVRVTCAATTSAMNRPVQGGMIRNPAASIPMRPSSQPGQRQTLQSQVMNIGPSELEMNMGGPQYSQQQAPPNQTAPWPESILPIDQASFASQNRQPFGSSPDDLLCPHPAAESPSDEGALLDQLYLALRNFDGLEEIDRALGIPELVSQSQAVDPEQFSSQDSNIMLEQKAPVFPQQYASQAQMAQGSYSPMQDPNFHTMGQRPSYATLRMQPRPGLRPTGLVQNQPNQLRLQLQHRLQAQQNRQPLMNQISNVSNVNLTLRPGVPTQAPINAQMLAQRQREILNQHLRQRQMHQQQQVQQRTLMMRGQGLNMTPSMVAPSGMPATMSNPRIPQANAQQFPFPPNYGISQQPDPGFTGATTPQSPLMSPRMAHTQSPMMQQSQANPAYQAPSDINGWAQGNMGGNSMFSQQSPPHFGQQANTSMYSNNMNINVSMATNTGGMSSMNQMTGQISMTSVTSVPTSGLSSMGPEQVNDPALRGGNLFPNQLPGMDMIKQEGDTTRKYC
# Sequence of Steroidogenic factor 1 (Homo sapiens) (Q13285 whole entry, looked up, the tested form may be a part): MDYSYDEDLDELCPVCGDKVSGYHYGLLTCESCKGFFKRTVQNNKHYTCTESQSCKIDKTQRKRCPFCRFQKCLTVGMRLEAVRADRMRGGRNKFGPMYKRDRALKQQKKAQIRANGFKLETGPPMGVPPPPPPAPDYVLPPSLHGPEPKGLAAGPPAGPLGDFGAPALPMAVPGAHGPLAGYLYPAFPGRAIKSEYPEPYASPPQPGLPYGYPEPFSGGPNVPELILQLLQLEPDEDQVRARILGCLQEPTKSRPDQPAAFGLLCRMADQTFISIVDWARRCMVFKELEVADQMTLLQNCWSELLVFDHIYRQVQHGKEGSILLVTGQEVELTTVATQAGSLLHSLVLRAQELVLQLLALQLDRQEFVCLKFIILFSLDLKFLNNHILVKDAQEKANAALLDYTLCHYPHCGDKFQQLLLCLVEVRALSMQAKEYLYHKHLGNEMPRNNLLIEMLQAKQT
# Sequence of Nuclear receptor coactivator 1 (Homo sapiens) (Q15788 whole entry, looked up, the tested form may be a part): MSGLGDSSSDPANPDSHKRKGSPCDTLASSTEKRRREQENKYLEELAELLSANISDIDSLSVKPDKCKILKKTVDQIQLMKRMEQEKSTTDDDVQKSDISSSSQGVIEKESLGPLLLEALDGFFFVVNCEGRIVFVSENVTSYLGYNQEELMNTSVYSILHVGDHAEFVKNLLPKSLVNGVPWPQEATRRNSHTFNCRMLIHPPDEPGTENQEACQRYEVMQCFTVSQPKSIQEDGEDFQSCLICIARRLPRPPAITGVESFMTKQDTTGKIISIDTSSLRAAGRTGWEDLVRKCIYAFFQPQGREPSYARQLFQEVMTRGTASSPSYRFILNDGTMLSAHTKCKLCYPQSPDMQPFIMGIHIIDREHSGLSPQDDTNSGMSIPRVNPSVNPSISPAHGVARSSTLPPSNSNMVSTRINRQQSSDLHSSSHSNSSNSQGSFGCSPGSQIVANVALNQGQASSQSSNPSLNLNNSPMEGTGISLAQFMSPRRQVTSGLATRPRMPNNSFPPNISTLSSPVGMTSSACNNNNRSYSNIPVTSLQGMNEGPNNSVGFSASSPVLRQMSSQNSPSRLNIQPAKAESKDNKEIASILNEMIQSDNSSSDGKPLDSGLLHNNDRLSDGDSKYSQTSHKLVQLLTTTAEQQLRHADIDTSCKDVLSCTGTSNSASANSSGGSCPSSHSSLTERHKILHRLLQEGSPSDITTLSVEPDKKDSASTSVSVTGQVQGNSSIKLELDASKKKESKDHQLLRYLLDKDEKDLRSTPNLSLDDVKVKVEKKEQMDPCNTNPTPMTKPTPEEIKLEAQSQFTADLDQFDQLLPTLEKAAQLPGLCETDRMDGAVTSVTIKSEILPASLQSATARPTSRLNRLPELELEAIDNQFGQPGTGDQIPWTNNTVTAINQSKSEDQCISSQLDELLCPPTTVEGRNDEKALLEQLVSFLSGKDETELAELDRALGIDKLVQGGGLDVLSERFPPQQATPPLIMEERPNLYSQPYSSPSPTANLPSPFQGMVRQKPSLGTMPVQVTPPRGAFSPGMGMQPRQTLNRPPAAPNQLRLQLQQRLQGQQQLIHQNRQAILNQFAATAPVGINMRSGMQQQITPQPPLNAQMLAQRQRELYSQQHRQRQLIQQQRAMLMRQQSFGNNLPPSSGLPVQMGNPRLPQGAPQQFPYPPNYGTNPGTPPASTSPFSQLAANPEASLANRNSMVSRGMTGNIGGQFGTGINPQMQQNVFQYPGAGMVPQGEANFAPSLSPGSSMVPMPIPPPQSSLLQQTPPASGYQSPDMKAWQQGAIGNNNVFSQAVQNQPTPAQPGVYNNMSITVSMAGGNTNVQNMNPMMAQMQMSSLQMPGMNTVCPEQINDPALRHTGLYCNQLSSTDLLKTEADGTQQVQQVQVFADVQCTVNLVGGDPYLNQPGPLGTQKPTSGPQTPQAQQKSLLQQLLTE
# Sequence of Nuclear receptor coactivator 3 (Homo sapiens) (Q9Y6Q9 whole entry, looked up, the tested form may be a part): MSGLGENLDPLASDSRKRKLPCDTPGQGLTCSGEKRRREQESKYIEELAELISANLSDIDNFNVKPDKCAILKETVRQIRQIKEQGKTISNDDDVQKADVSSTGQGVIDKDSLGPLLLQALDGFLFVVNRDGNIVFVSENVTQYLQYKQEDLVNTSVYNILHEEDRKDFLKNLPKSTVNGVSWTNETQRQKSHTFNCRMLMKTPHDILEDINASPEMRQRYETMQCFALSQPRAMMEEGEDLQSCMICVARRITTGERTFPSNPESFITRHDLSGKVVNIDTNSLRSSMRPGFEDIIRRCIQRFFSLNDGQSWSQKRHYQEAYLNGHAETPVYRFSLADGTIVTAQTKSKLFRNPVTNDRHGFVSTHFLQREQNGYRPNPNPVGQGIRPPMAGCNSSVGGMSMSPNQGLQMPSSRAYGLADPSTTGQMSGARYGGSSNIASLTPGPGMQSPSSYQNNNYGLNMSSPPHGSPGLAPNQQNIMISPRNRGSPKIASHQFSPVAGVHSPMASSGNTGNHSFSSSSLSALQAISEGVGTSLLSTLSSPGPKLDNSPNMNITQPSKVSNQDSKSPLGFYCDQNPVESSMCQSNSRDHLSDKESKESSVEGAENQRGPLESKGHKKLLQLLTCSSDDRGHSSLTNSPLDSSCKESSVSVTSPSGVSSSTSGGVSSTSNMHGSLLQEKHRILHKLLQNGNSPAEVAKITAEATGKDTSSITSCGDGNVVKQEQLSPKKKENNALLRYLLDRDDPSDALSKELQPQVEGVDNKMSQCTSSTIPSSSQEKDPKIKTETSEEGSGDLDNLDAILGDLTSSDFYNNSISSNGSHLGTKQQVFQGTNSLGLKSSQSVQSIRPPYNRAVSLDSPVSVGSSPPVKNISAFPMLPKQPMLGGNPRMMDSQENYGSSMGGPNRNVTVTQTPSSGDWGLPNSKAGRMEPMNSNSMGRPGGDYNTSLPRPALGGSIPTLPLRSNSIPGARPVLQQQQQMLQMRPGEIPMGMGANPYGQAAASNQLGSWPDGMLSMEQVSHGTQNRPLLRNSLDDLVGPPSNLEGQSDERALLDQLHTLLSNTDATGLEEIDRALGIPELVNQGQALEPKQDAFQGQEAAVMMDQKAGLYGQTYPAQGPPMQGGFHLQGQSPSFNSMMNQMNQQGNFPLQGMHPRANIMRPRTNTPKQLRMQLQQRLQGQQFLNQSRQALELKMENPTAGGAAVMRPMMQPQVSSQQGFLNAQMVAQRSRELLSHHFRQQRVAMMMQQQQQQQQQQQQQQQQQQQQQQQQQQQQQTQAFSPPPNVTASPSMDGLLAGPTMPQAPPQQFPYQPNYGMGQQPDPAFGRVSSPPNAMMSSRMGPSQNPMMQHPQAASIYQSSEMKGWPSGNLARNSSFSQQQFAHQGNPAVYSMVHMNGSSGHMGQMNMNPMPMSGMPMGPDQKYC
Structure (SMILES),inhibition [1],inhibition [2],inhibition [3],inhibition [4],inhibition [5],inhibition [6],inhibition [7],inhibition [8],inhibition [9],inhibition [10]
COC1=CC(=O)c2c(ccc3ncnc(N)c23)C1=O,60.8% (active),65.1% (active),-4.46%,64.3% (active),62.4% (active),82.8% (active),84.6% (active),82.1% (active),37.5% (active),69.5% (active)
Cc1cc(C2=NNC(=NC3CC3)SC2)c(C)n1-c1ccccc1F,84.8% (active),88.3% (active),78.7% (active),80.7% (active),92% (active),79.6% (active),91.1% (active),79.1% (active),93.6% (active),97% (active)
N#Cc1c(N)n(C2OC(CO)C(O)C2O)c2ncnc(N)c12 (stereo not given),96% (active),96% (active),79.9% (active),95.1% (active),85.9% (active),106% (active),95.6% (active),96.3% (active),62% (active),66.3% (active)
O=C(CC1CS(=O)(=O)CC1CC(=O)Nc1ccc2c(c1)OCCO2)Nc1ccc2c(c1)OCCO2 (stereo not given),37.1%,-5.19%,-14.1%,-21.8%,-26.2%,-91.7%,-43.4%,-53.8%,46.5% (active),57% (active)
Nc1ccc(Oc2ccccc2-c2ccccc2)cc1,42.6%,17.6%,14.7%,19%,30.3% (active),53.5% (active),49.6% (active),39.6% (active),80.5% (active),87.8% (active)
